This note sets out measurements from PubChem BioAssay (NCI).

Assay in all cases: NCI-60 one-dose screen, 48 h (100 = growth as untreated, 0 = no growth, -100 = all killed)
Holding throughout (details): 10 µM unless noted

The test system of assay [1] is HCT-15 colon.
In assay [2] the test system is HT29 colon.
The subject of assay [3] is SNB-75 CNS.
Assay [4] deals with SNB-19 CNS.
Assay [5] has as its system U251 CNS.
Assay [6] relates to PC-3 prostate.
Assay [7] concerns SK-MEL-5 melanoma.
Assay [8] deals with UACC-62 melanoma.
Assay [9] concerns LOX IMVI melanoma.
For assay [10], the system named is SK-MEL-28 melanoma.
For assay [11], the system named is SK-MEL-2 melanoma.
Assay [12] concerns EKVX NSCLC.
For assay [13], the system named is SN12C renal.
Assay [14] relates to UO-31 renal.
Assay [15] concerns TK-10 renal.
The subject of assay [16] is ACHN renal.
In assay [17] the test system is CAKI-1 renal.
Assay [18] deals with A498 renal.
For assay [19], the system named is CCRF-CEM leukemia.
For assay [20], the system named is MOLT-4 leukemia.

Structures are written as SMILES. About 83,000 compounds went through this panel and 20% of them were active in at least one assay; those are over-represented in the sample as a whole.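 Cell lines were cultured in 96-well plates, exposed to a single compound concentration, and assessed for percent growth 48 hours later.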 A number with no mark means an inactive call. The source made the active and inactive calls. The calls were made as follows: active = growth percent below 10; inactive = the rest.

As to `COc1ccc(/C=C2\COc3ccc(-c4ccccc4)cc3C2=O)c(OC)c1`, the growth is 84.3% in [1]; 76.7% in assay [2]; 65.5% in assay [3]; 103% in assay [4]; 84.6% in assay [5]; 78.2% in [6]. In addition, the growth in [7] was 81.2%; in assay [8], 74.1%; in [9] it was 79%; in assay [10], 108%; in assay [11] it was 101%; in assay [12], 161%. The growth in assay [13] is 83.8%; in [14], 86.2%; in assay [15], 94.8%; in assay [16], 93%; in assay [17] it was 116%; in assay [18] it was 128%. Besides, the growth in [19] was 71.2%; in [20], 57.9%.
Regarding `COc1ccc(/C=C/C(=O)Nc2cc(/C=C\c3cc(OC)c(OC)c(OC)c3)cc(OC)c2OC)cc1OC`, the growth is 25.9% in assay [1]; 14.6% in assay [2]; 34.7% in [3]; 46.2% in [4]; 41.3% in [5]; 20.7% in assay [6]. Further, the growth is -59.3% (active) in assay [7]; 16.3% in [8]; 27.7% in assay [9]; 40.1% in [10]; 19.9% in [11]; 31.4% in [12]. In addition, the growth in assay [13] is 33%; in assay [14], 19.4%; in [15] it was 73.9%; in [16], 39.1%; in assay [17], 12%; in [18] it was -1.95% (active). In addition, the growth in assay [19] was 3.79% (active); in [20], -13.9% (active).
As for `C[C@H]1[C@H]2[C@H]3CC[C@@H]4[C@@]5(C)CC[C@H](O)C(C)(C)[C@@H]5CC[C@@]4(C)[C@]3(C)CC[C@]23CO[C@]1(C)[C@@H](C(=O)/C=C\c1ccco1)C3`, the growth in [1] is 106%; in [2], 98.1%; in assay [3] it was 78.4%; in assay [4] it was 75.3%; in [5], 69.4%; in assay [6], 92.7%. Moreover, the growth in [7] is 8.55% (active); in assay [8], 7.16% (active); in [9], 89%; in assay [10], 36.7%; in [11], 9.51% (active); in assay [12] it was 105%. The growth in assay [13] is 101%; in assay [14] it was 77%; in assay [15], 97.4%; in assay [16], 44.3%; in assay [17], 55.8%; in [18], 96.2%. Moreover, the growth in assay [19] is 101%.
`N#Cc1c(-c2cccc([N+](=O)[O-])c2)nc(SCC(=O)c2ccc(Cl)cc2)[nH]c1=O`: the growth in [1] is 103%; in [2], 105%; in assay [3] it was 72.2%; in assay [4], 92.8%; in assay [5], 97.3%; in assay [6], 100%. For the same compound, the growth is 106% in [7]; 93.6% in assay [8]; 96% in assay [9]; 107% in assay [10]; 110% in assay [11]; 99.8% in assay [12]. For the same compound, the growth is 96.9% in assay [13]; 80.6% in assay [14]; 102% in assay [15]; 103% in [16]; 88.8% in assay [17]; 92.3% in assay [18]. Also, the growth in assay [19] is 2.87% (active).
`COC1=CC(=O)c2ccccc2C1=O`: the growth in assay [1] was 99.7%; in [2] it was 38.9%; in assay [3], 33.7%; in [4], 105%; in assay [5] it was 52.6%; in assay [6], 65.7%. Besides, the growth in [7] is 47.8%; in assay [8], 74.2%; in assay [9], 4.09% (active); in assay [10] it was 90%; in assay [11], 69.3%; in assay [12], 110%. The growth was 84.8% in assay [13]; 71.9% in assay [14]; 94% in assay [15]; 75.6% in [16]; 95.6% in assay [17]; 107% in assay [18].
On to `C=C(C)[C@@H]1CC[C@]2(C(=O)N[C@@H](Cc3ccccc3)C(=O)OC)CC[C@]3(C)[C@H](CC[C@@H]4[C@@]5(C)CCC(=O)C(C)(C)[C@@H]5CC[C@]43C)[C@@H]12`, for which the growth in [1] was 94%; in assay [2], 70.1%; in [3], 87.1%; in assay [4], 104%; in assay [5], 85.2%; in assay [6], 52.3%. The growth is 95.2% in assay [7]; 56.9% in assay [8]; 73.9% in assay [9]; 97.9% in [10]; 75.8% in assay [11]; 85.4% in assay [12]. In addition, the growth in [13] is 95.3%; in assay [14] it was 75.7%; in [15], 90.9%; in assay [16], 90.5%; in assay [17] it was 45.5%; in assay [18] it was 84%. For the same compound, the results for the growth in assay [19] and in assay [20] were 84.7% and 64.6%, respectively.
`N#CC1=C(N)Oc2c(cnn2-c2ccc([N+](=O)[O-])cc2[N+](=O)[O-])C1c1ccccc1` (stereo not given): the growth in assay [1] is 93.2%; in assay [2], 110%; in [3] it was 86.5%; in [4], 104%; in assay [5], 102%; in assay [6], 105%. The growth in assay [7] is 97.1%; in assay [8], 93%; in [9], 102%; in [10] it was 106%; in [11], 110%; in assay [12], 90.6%. For the same compound, the growth was 101% in assay [13]; 79.9% in assay [14]; 99.4% in [15]; 103% in assay [16]; 90.6% in [17]; 50.7% in [18]. Further, the growth in assay [19] was 79.7%.
`Cc1cc2c(c(C)c1Cl)C(=O)/C(=C/c1ccc(O)c(O)c1)O2`: the growth was 106% in assay [1]; 106% in assay [2]; 99% in assay [3]; 99.2% in assay [4]; 85.4% in [5]; 100% in [6]. Further, the growth in [7] was 100%; in assay [8], 88.8%; in assay [9], 93.7%; in [10], 105%; in [11] it was 104%; in assay [12], 98.7%. Also, the growth in assay [13] was 92.1%; in assay [14], 72.2%; in [15], 119%; in assay [16], 92.7%; in assay [17] it was 90.6%; in assay [18], 106%. The growth in assay [19] was 101%; in [20] it was 108%.
